14 molecules from PubChem BioAssay can be followed below.

A short description of assay [1]: inhibitors of TNFa-induced NFkB p65 translocation, primary screen, imaging, HUVEC, MLSMR starter and 10KST1 sets (AID 438;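 active means inhibition above 20% together with a positive visual image hit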;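 further: compound added about 3h40 before a 20 min TNFalpha stimulation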;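 on inhibition: signal is the nuclear over cytoplasmic p65 intensity ratio per well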). As to conditions: HUVEC TNFa-induced p65 nuclear translocation; cell count: measured here: nuclei count (cytotoxicity indicator), at 2.08 µM; inhibition: at 2 µM, stronger effect = higher value, 0% TNFa-plus-vehicle, 100% no-TNFa wells.
Assay [2] is described as follows: inhibitors of mutant huntingtin aggregation, primary screen, imaging, exon1htt(103Q)mCFP cells, high-content imaging (AID 483;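 active means visual image review flags a hit and inhibition of aggregation exceeds 20%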;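 further: compound exposure lasted 3 days before fixation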;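 on nuclei count: percent of the per-plate median nuclei count of sample wells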). As to conditions: exon1htt(103Q)mCFP cell line, aggregate imaging, at 2 µM; inhibition of aggregation: stronger effect = higher value; nuclei count: measured here: cell count, toxicity.
Assay [3] can be described thus: inhibitors of E-selectin induction by TNFa, primary screen, imaging, HUVEC, immunofluorescence, MLSMR starter and 10KST1 sets (AID 487;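 active means visually confirmed hit in the image check and inhibition above 20%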;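 on inhibition: signal is fraction of cell area covered by stained E-selectin grains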;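 on nuclei count: 100% = median nuclei count of all wells on the same plate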). As to conditions: HUVEC TNFalpha-induced E-selectin immunofluorescence imaging, at 2 µM; inhibition: stronger effect = higher value; nuclei count: measured here: cell number, toxicity.
The target in assay [4] is Voltage-gated potassium channel subunit beta-2 (Rattus norvegicus) (UniProt P62483). The experiment in a line: KvBeta enzyme negative modulators, primary screen, biochemical, NADPH fluorescence (AID 622).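 Further: slope of raw intensity against log time taken from 70 to 1610 s.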 As to conditions: recombinant KvBeta, 4-cyanobenzaldehyde reduction, at 10 µM, stronger effect = higher value.
Assay [5] has the same target. The experiment in a line: KvBeta positive modulators, primary screen, biochemical, NADPH fluorescence (AID 623;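 active means NADPH fluorescence slope more negative than the mean of all samples by about 3 SD, 99.7% confidence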;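 further: fluorescence intensity change per second fitted from 20 to 320 s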). As to conditions: Recombinant KvBeta, NADPH fluorescence decrease slope, 10 min; at 10 µM; stronger effect = lower value.
Assay [6] concerns the target Alpha-2C adrenergic receptor (Homo sapiens) (UniProt P18825). The experiment in a line: modulators of alpha2C/GIRK thallium flux, primary screen, cell-based, HEK293 alpha2C/GIRK1/2 (AID 624;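 active means fluorescence slope after compound addition differing from the mean of all screened samples at 99.7% confidence, in either direction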;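 further: slope of fluorescence ratio to pre-addition baseline per second over 15 to 24 s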). As to conditions: thallium flux BTC fluorescence, at 10 µM, actives lie on both sides.
The nature of assay [7]: inhibitors of Sendai virus-induced IRF3 signaling, primary screen, TLR/RLR signaling modifier project, cell-based, Sendai virus stimulus, luciferase, 10K MLSCN set (AID 602276;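 active means inhibition at or above 50% at 10 µM; inactive means inhibition below 50%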;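 further: firefly luciferase from ISG56 promoter only with Renilla not read in this screen; 0% = Sendai virus plus DMSO and 100% = medium plus DMSO without virus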). Conditions: HEK293 RL24 IRF3 luciferase reporter, at 10 µM, stronger effect = higher value.
Assay [8] is described as follows: inhibitors of poly I:C-induced TLR3 signaling, primary screen, cell-based, poly I:C stimulus, luciferase, 10K MLSCN set (AID 602277;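 active means inhibition of the reporter signal at or above 50%; inactive means inhibition below 50%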). Conditions: HEK293-TLR3 RL24 IRF3 luciferase reporter, at 10 µM, stronger effect = higher value.

Molecules are shown by their SMILES. Active and inactive are the calls of the source.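 How the source made its calls, unless noted: active means fluorescence slope higher than the sample average by over 3 SD (cut at about -0.22 in these data, passing the limit was not always enough); inactive means the rest.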

Voltage-gated potassium channel subunit beta-2 (Rattus norvegicus), sequence (P62483 whole entry, looked up): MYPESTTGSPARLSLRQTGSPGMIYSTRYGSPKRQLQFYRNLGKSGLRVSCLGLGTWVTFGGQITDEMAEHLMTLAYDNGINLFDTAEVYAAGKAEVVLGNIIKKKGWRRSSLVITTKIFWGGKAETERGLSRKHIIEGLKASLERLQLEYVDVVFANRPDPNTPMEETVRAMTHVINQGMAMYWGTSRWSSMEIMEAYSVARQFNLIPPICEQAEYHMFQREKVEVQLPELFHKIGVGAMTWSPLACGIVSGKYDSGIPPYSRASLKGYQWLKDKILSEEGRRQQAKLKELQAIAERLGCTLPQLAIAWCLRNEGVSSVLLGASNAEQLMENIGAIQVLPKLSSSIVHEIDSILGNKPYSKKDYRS
Alpha-2C adrenergic receptor (Homo sapiens), sequence (P18825 whole entry, looked up): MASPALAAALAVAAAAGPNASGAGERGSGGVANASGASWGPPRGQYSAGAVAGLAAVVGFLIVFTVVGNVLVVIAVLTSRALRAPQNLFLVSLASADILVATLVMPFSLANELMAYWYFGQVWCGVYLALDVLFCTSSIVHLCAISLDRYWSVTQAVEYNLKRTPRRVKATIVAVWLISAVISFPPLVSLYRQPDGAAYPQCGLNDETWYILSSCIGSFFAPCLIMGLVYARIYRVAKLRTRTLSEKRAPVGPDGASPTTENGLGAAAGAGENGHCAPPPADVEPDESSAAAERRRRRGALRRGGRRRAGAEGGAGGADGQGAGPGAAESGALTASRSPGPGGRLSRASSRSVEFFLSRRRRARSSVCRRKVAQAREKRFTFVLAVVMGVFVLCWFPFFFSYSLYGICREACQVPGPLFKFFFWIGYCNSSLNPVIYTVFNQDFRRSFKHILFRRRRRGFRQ

For `Cn1c(=O)c2c(nc(SCCCC#N)n2Cc2ccccc2F)n(C)c1=O`, the cell count in assay [1] turned out to be 601. Moreover, the inhibition in assay [1] is 4.5% (inactive); in assay [3] it was -51% (inactive); in assay [7], 12.9% (inactive); in assay [8], 36.5% (inactive). The inhibition of aggregation in assay [2] is -13.6% (inactive). The nuclei count in assay [2] was determined as 109%; in assay [3], 119%. Further, the fluorescence slope in assay [4] is -0.416 (inactive). The NADPH fluorescence slope in assay [5] is -2.8e-05 (inactive). Besides, the slope in assay [6] is 0.00541 (inactive).
Consider `COc1ccc(OCCCC(=O)Nc2nncs2)cc1`, for which the cell count in assay [1] was 296. Besides, the inhibition in assay [1] is 22.6% (inactive); in assay [3] it was -32.3% (inactive); in assay [7], -0.71% (inactive); in assay [8], 5.99% (inactive). Moreover, in assay [2], the inhibition of aggregation was 12.8% (inactive). In addition, the nuclei count is 95.6% in assay [2] and 102% in assay [3]. Also, the fluorescence slope in assay [4] was -0.294 (inactive). Further, the NADPH fluorescence slope in assay [5] is -3.4e-05 (inactive). Besides, the slope in assay [6] is 0.00603 (inactive).
With `O=C(O)c1ccc2c3c(ncnc13)-c1ccccc1C2=O`, the cell count in assay [1] came out at 336. The inhibition in assay [1] is -10.1% (inactive); in assay [3], -34.1% (inactive); in assay [7], 18.4% (inactive); in assay [8], 26.7% (inactive). In addition, the inhibition of aggregation in assay [2] is -50.8% (inactive). The nuclei count turned out to be 9.6% in assay [2] and 93% in assay [3]. Besides, the fluorescence slope in assay [4] was -0.155 (inactive). The NADPH fluorescence slope in assay [5] is -4.9e-06 (inactive). In addition, the slope in assay [6] is 0.0028 (inactive).
As to `COc1cc(C(=O)Nc2cccc(-c3nncn3C)c2)cc(OC)c1OC`, the cell count in assay [1] is 416. Moreover, the inhibition in assay [1] is 7.6% (inactive); in assay [3] it was -52.3% (inactive); in assay [7], 14.3% (inactive); in assay [8] it was 14.5% (inactive). Also, the inhibition of aggregation in assay [2] was 22.2% (inactive). Moreover, the figures for the nuclei count in assay [2] and in assay [3] were 76.5% and 102%, respectively. Also, the fluorescence slope in assay [4] was -0.303 (inactive). In addition, the NADPH fluorescence slope in assay [5] is -2.8e-05 (inactive). Moreover, in assay [6], the slope is 0.00614 (inactive).
For `CC(=O)Nc1c(O)nc(SCC(=O)Nc2nnc(CC(C)C)s2)[nH]c1=O`, the cell count in assay [1] came out at 780. In addition, the inhibition in assay [1] is -3.3% (inactive); in assay [3], -41% (inactive); in assay [7], -9.44% (inactive); in assay [8], -13.3% (inactive). Besides, the inhibition of aggregation in assay [2] was 0% (inactive). Besides, the nuclei count in assay [2] came out at 114%; in assay [3], 104%. Also, the fluorescence slope in assay [4] is -0.541 (inactive). Moreover, the NADPH fluorescence slope in assay [5] was 1.8e-05 (inactive). In assay [6], the slope is 0.00412 (inactive).
As for `COc1cc(C(=O)N2CCC(NC(=O)C(Cc3ccc(C)cc3)NC(C)=O)CC2)cc(OC)c1OC` (centres undefined), the cell count in assay [1] was determined as 666. Besides, the inhibition in assay [1] was -6.1% (inactive); in assay [3] it was 5.2% (inactive); in assay [7] it was 1.73% (inactive); in assay [8], 24.4% (inactive). The inhibition of aggregation in assay [2] was 22.1% (inactive). The figures for the nuclei count in assay [2] and in assay [3] were 56.4% and 127%, respectively. Moreover, in assay [4], the fluorescence slope was -0.478 (inactive). The NADPH fluorescence slope in assay [5] was -4.4e-05 (inactive). Besides, the slope in assay [6] was 0.00562 (inactive).
For `O=C(CCNS(=O)(=O)c1cccc2nsnc12)Nc1ccc2c(c1)OCCO2`, the cell count in assay [1] was determined as 565. The inhibition in assay [1] is -17.9% (inactive); in assay [3], -28% (inactive); in assay [7], 19.3% (inactive); in assay [8], 23.2% (inactive). The inhibition of aggregation in assay [2] was -1.5% (inactive). Besides, the nuclei count stood at 120% in assay [2] and 119% in assay [3]. In addition, in assay [4], the fluorescence slope is -0.421 (inactive). Also, in assay [5], the NADPH fluorescence slope is -0.00049 (inactive). Moreover, in assay [6], the slope was 0.00512 (inactive).
With `CCCCOc1ccc(CSc2n[nH]c(C)n2)cc1`, in assay [1], the cell count turned out to be 243. In addition, the inhibition was 0.2% (inactive) in assay [1], 5.3% (inactive) in assay [3], -55.7% (inactive) in assay [7] and -90.2% (inactive) in assay [8]. Besides, the inhibition of aggregation in assay [2] is -0.4% (inactive). The figures for the nuclei count in assay [2] and in assay [3] were 86.8% and 96.6%, respectively. The fluorescence slope in assay [4] is -0.435 (inactive). In assay [5], the NADPH fluorescence slope is 2.4e-05 (inactive). The slope in assay [6] was 0.00825 (inactive).
On to `CCn1cc(C(=O)NC2CCc3ccccc32)c(=O)c2ccc(C)nc21` (centres undefined), for which the cell count in assay [1] came out at 727. In addition, the inhibition in assay [1] is -2.2% (inactive); in assay [3], -37% (inactive); in assay [7], 7.46% (inactive); in assay [8], 13.4% (inactive). Further, in assay [2], the inhibition of aggregation is -0.4% (inactive). In addition, the nuclei count in assay [2] was 100%; in assay [3], 110%. For the same molecule, the fluorescence slope in assay [4] is -0.559 (inactive). The NADPH fluorescence slope in assay [5] was 2.4e-05 (inactive). Besides, the slope in assay [6] was 0.00594 (inactive).
In the case of `O=C1NC(=O)C(CC(=O)N(Cc2ccco2)C2(C(=O)NC3CCCC3)CCCCC2)N1` (centres undefined), in assay [1], the cell count came to 670. For the same molecule, the inhibition was -7.4% (inactive) in assay [1], -67.8% (inactive) in assay [3], -0.4% (inactive) in assay [7] and 18.4% (inactive) in assay [8]. In addition, in assay [2], the inhibition of aggregation was 28.8% (active). Moreover, the figures for the nuclei count in assay [2] and in assay [3] were 106% and 127%, respectively. For the same molecule, the fluorescence slope in assay [4] was -0.534 (inactive). In addition, the NADPH fluorescence slope in assay [5] was -3.9e-05 (inactive). Also, in assay [6], the slope was 0.00746 (inactive).
Turning to `COC(=O)C1C(=O)c2c([nH]c(C(=O)OCCOC(C)C)c2C)CC1C` (centres undefined), in assay [1], the cell count came to 304. Besides, the inhibition in assay [1] is -3.3% (inactive); in assay [3], -46.9% (inactive); in assay [7], -33.4% (inactive); in assay [8], -43.7% (inactive). The inhibition of aggregation in assay [2] was -11.8% (inactive). In addition, the nuclei count in assay [2] was 112%; in assay [3], 117%. In addition, the fluorescence slope in assay [4] was -0.393 (inactive). The NADPH fluorescence slope in assay [5] is -5.7e-05 (inactive). The slope in assay [6] is 0.00401 (inactive).
With `COc1cc(CN2CCC(C(=O)NC3CCCC3)CC2)ccc1O`, the cell count in assay [1] was 755. The inhibition in assay [1] is -5.5% (inactive); in assay [3], -29.8% (inactive); in assay [7], 4.81% (inactive); in assay [8] it was 13.9% (inactive). In addition, the inhibition of aggregation in assay [2] was -13.7% (inactive). Besides, the nuclei count in assay [2] worked out at 64.3%; in assay [3], 124%. In addition, the fluorescence slope in assay [4] is -0.344 (inactive). In assay [5], the NADPH fluorescence slope was -3.9e-06 (inactive). Moreover, the slope in assay [6] was 0.00666 (inactive).
`COC(=O)c1ccc(C)c(NS(=O)(=O)c2ccc3c(c2)OCCO3)c1`: the cell count in assay [1] turned out to be 263. The inhibition is 12.5% (inactive) in assay [1], -60.4% (inactive) in assay [3], 43.8% (inactive) in assay [7] and 58.5% (active) in assay [8]. Also, the inhibition of aggregation in assay [2] is 22.6% (inactive). Besides, the nuclei count in assay [2] was 56.8%; in assay [3], 94%. The fluorescence slope in assay [4] was -0.393 (inactive). Further, in assay [5], the NADPH fluorescence slope was -5.8e-05 (inactive). In addition, in assay [6], the slope is 0.00526 (inactive).
For the molecule `COc1ccc(CN(Cc2nc3ccccc3c(=O)[nH]2)C(=O)NC2CCCCC2)cc1`, in assay [1], the cell count was determined as 389. The inhibition is -8.4% (inactive) in assay [1], -95.3% (inactive) in assay [3], 15.1% (inactive) in assay [7] and 29.3% (inactive) in assay [8]. The inhibition of aggregation in assay [2] was 4.6% (inactive). The values for the nuclei count in assay [2] and in assay [3] were 100% and 84.3%, respectively. The fluorescence slope in assay [4] was -0.359 (inactive). In addition, in assay [5], the NADPH fluorescence slope was -2.1e-05 (inactive). In addition, the slope in assay [6] was 0.00294 (inactive).
